Measurements published in PubChem BioAssay (NCI).
Compounds without any hit were thinned out: in the full panel of roughly 79,000, 15% have a hit. The source made the active and inactive calls. Cut-off read from the data, not from the text of the source: active = growth inhibition above about 70%; inactive = the rest.

Key:
[1] = NCI Yeast Anticancer Drug Screen. Data for the mlh1 strain (AID 171);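 note: 0% = growth of vehicle-treated control cultures of the same strain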; settings: S. cerevisiae mlh1 strain growth inhibition, hits give high values
How it was run: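 Here the genetically defined yeast mutant is grown with each compound, and the extent to which its growth falls below that of vehicle-exposed cells is reported.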

[2] = NCI Yeast Anticancer Drug Screen. Data for the sgs1 strain (AID 173);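 note: 0% = growth of vehicle-only control cultures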; settings: S. cerevisiae sgs1 mutant, hits give high values
How it was run: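 Relative growth inhibition, referenced to vehicle, was determined in a yeast strain with a defined alteration affecting DNA damage repair or cell cycle control after compound exposure.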

[3] = NCI Yeast Anticancer Drug Screen. Data for the mlh1 rad18 strain (AID 175); settings: S. cerevisiae mlh1 rad18 strain growth inhibition, hits give high values
How it was run: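 In this whole-cell yeast screen, a strain with altered DNA damage repair is challenged with compound, and its growth is measured against matched vehicle-treated controls.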

[4] = NCI Yeast Anticancer Drug Screen. Data for the rad18 strain (AID 177); settings: S. cerevisiae rad18 mutant growth inhibition, hits give high values
How it was run: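 Screen uses a yeast strain with a defined lesion in DNA damage repair; compound effect is read as loss of growth compared to untreated vehicle cultures.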

[5] = NCI Yeast Anticancer Drug Screen. Data for the rad52 strain (AID 147);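 note: 0% = growth of vehicle-treated control cultures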; settings: S. cerevisiae rad52 mutant growth inhibition, hits give high values
How it was run: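 Measured: yeast growth inhibition. System: strain with a defined DNA damage repair alteration. Reference: vehicle-treated control cultures.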

[6] = NCI Yeast Anticancer Drug Screen. Data for the rad50EPP+ strain (AID 151);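 note: 0% = growth of vehicle-treated control cultures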; settings: S. cerevisiae rad50 mutant strain, hits give high values
How it was run: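 One strain with a rad50 alteration (rad50EPP+) was compound-treated, its growth then compared to that of vehicle controls.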

[7] = NCI Yeast Anticancer Drug Screen. Data for the mgt1 strain (AID 153); settings: S. cerevisiae mgt1 mutant growth inhibition, hits give high values
How it was run: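 After exposure of the mgt1 yeast mutant to compound, growth was measured and reported as inhibition compared with vehicle controls.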

[8] = NCI Yeast Anticancer Drug Screen. Data for the rad50 strain (AID 155);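 note: 0% = growth of vehicle-only cultures of the same strain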; settings: S. cerevisiae rad50 strain growth inhibition, hits give high values
How it was run: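 A DNA repair-deficient yeast mutant serves as the test organism; compound-induced growth inhibition is calculated against vehicle-treated cells.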

[9] = NCI Yeast Anticancer Drug Screen. Data for the mec2-1 strain (AID 157); settings: S. cerevisiae mec2-1 strain, hits give high values
How it was run: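 Test agents were screened against the mec2-1 yeast strain, with defined DNA repair or cell cycle alteration. Growth was scored as inhibition against vehicle-only controls.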

[10] = NCI Yeast Anticancer Drug Screen. Data for the sgs1 mgt1 strain (AID 161);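 note: 0% = growth of cultures given vehicle only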; settings: S. cerevisiae sgs1 mgt1 strain, hits give high values
How it was run: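 Mutant yeast exposed to compound; growth scored against vehicle-only wells.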

[11] = NCI Yeast Anticancer Drug Screen. Data for the CLN2oe strain (AID 163);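 note: 0% = growth of vehicle-only control cultures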; settings: S. cerevisiae CLN2oe strain, hits give high values
How it was run: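 Here, growth inhibition in a cell-cycle-altered yeast strain after compound exposure was quantified against vehicle control growth.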

[12] = NCI Yeast Anticancer Drug Screen. Data for the cln2 rad14 strain (AID 165);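 note: 0% = growth equal to vehicle treated cultures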; settings: S. cerevisiae cln2 rad14 strain, hits give high values
How it was run: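 Growth of compound-exposed yeast (cln2 rad14 genotype) measured and expressed as inhibition relative to vehicle.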

[13] = NCI Yeast Anticancer Drug Screen. Data for the bub3 strain (AID 167); settings: S. cerevisiae bub3 mutant strain, hits give high values
How it was run: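 Inhibition values come from growth of compound-treated mutant yeast normalised to vehicle-treated controls.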

[14] = NCI Yeast Anticancer Drug Screen. Data for the wt2 strain (AID 169);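 note: 0% = growth of vehicle-treated yeast cultures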; settings: S. cerevisiae wt2 strain growth inhibition, hits give high values
How it was run: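 Genetically defined yeast strains from a DNA-repair/cell-cycle panel were used. Compound-exposed yeast growth was measured, and the inhibition was calculated relative to vehicle treatment.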

[15] = at 5.0 µM (retest, dose inferred, filed as 0.5)
[16] = at 50.0 µM (retest, dose inferred, filed as 5.0)

Measured: growth inhibition

Cc1cc(S(=O)(=O)Nc2nnc3cnc4ccccc4n23)c(S)cc1Cl
inactive: [1]; at 1.2 µM -3% | [1]; at 3.7 µM -4% | [1]; at 11.0 µM 1% | [1]; at 33.0 µM 13% | [1]; at 100.0 µM 43% | [2]; at 1.2 µM -2% | [2]; at 3.7 µM 1% | [2]; at 11.0 µM 2% | [2]; at 33.0 µM 22% | [2]; at 100.0 µM 58% | [3]; [15] 8% | [3]; at 50.0 µM 15.2% | [4]; at 1.2 µM -6% | [4]; at 3.7 µM -1% | [4]; at 11.0 µM 21% | [4]; at 33.0 µM 14% | [4]; at 100.0 µM 48%
active: [3]; [16] 82%

CCCCN(CCCC)C(=O)/C=C/c1ccccc1
active: [5]; at 100.0 µM 93% | [8]; [16] 84% | [8]; at 50.0 µM 93.3% | [8]; at 100.0 µM 89% | [9]; [16] 85% | [9]; at 50.0 µM 92.2% | [9]; at 100.0 µM 79% | [10]; [16] 92% | [10]; at 50.0 µM 92.2% | [13]; [16] 76% | [13]; at 50.0 µM 74.2% | [13]; at 100.0 µM 70% | [14]; at 100.0 µM 97% | [2]; at 100.0 µM 87% | [3]; [16] 88% | [3]; at 50.0 µM 81.2%
inactive: [5]; at 1.2 µM -12% | [5]; at 3.7 µM -9% | [5]; at 11.0 µM -11% | [5]; at 33.0 µM 18% | [6]; at 1.2 µM -7% | [6]; at 3.7 µM -20% | [6]; at 11.0 µM -2% | [6]; at 33.0 µM 14% | [6]; at 100.0 µM 33% | [7]; at 1.2 µM -4% | [7]; at 3.7 µM -9% | [7]; at 11.0 µM -5% | [7]; at 33.0 µM -1% | [7]; at 100.0 µM 48% | [8]; at 1.2 µM -15% | [8]; at 3.7 µM -12% | [8]; [15] 5% | [8]; at 11.0 µM -10% | [8]; at 33.0 µM 15% | [9]; at 1.2 µM -5% | [9]; at 3.7 µM -5% | [9]; [15] -1% | [9]; at 11.0 µM -6% | [9]; at 33.0 µM -4% | [10]; [15] 4% | [11]; at 1.2 µM -9% | [11]; at 3.7 µM -6% | [11]; at 11.0 µM -23% | [11]; at 33.0 µM -9% | [11]; at 100.0 µM 43% | [12]; [15] 7% | [12]; [16] 20% | [12]; at 50.0 µM 68% | [13]; at 1.2 µM -2% | [13]; at 3.7 µM 10% | [13]; [15] 18% | [13]; at 11.0 µM 21% | [13]; at 33.0 µM 33% | [14]; at 1.2 µM 6% | [14]; at 3.7 µM -4% | [14]; at 11.0 µM 12% | [14]; at 33.0 µM 47% | [2]; at 1.2 µM -17% | [2]; at 3.7 µM -6% | [2]; at 11.0 µM 8% | [2]; at 33.0 µM 33% | [3]; [15] -3% | [4]; at 1.2 µM -6% | [4]; at 3.7 µM -9% | [4]; at 11.0 µM -3% | [4]; at 33.0 µM 4% | [4]; at 100.0 µM 61%
